Assay [1] can be described thus: compounds binding Alexa647 anti-His antibody – biochemical, small-molecule microarray, 635 nm fluorescence, artefact control for SMM control protein annotation, primary screen (AID 1128).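 Also: score merges feature fluorescence with signal-to-noise for each printed compound spot.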 The following applies: higher = more signal.
Assay [2] deals with Human papillomavirus type 1a E7 protein (residues 1-88). Briefly: HPV1a E7 small-molecule binders, primary screen, biochemical, small-molecule microarray, residues 1-88, 635 nm (AID 1129). The note with it: small-molecule microarray binding, fluorescence 635 nm; higher = more signal.
Assay [3] deals with Focal adhesion kinase 1 (Homo sapiens) (UniProt Q05397). Put plainly: PTK2 protein binding on printed compound slides – biochemical, small-molecule microarray, 635/667 nm fluorescence, BSA, DTT, primary screen (AID 1130).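 Also: composite of spot emission at 667 nm and signal to noise over triplicate slides.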 The following applies: 635 nm fluorescence, higher = more signal.
Focal adhesion kinase 1 (Homo sapiens), sequence (Q05397 whole entry, looked up): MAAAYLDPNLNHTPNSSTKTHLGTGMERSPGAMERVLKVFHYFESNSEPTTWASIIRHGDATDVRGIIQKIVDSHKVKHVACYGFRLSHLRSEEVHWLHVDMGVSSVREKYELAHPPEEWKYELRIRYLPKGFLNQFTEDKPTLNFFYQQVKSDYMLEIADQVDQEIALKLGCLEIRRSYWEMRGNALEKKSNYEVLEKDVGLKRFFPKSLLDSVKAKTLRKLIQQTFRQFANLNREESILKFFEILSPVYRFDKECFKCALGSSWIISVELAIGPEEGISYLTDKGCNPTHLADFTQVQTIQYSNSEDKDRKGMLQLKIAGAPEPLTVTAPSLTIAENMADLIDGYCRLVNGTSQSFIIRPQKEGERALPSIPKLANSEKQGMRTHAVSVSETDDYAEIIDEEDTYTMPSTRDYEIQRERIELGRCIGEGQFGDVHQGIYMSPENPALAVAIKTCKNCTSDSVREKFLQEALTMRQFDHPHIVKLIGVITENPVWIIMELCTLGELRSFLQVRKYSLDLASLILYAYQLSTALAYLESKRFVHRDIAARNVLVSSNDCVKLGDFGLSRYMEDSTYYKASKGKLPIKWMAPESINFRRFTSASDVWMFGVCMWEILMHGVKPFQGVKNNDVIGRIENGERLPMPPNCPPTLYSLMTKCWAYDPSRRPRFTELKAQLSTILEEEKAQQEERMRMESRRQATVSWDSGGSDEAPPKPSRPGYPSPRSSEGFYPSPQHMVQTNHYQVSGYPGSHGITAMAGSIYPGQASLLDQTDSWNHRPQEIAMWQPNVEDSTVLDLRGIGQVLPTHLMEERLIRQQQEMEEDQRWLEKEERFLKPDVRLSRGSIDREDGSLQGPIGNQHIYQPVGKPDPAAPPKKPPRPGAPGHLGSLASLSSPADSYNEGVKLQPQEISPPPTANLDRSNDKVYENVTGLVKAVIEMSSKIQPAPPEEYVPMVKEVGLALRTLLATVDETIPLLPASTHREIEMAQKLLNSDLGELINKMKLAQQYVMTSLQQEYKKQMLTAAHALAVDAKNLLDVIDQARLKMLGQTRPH
Assay [4] relates to Fibrinogen (Alexa647-labelled). Put plainly: Alexa647-fibrinogen binding to printed small molecules – biochemical, small-molecule microarray, 635/667 nm fluorescence, artefact control for SMM control-protein annotation, profiling panel (AID 1131).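 Also: z-score merges 667 nm fluorescence with per-spot signal-to-noise over triplicate slides.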 The note with it: fibrinogen-A647 binding fluorescence, higher = more signal.
The target in assay [5] is Follistatin (Homo sapiens) (UniProt P19883). Briefly: FST protein binding to printed compounds – biochemical, small-molecule microarray, 635/667 nm fluorescence, primary screen (AID 1132). The following applies: 635 nm fluorescence, higher = more signal.
Follistatin (Homo sapiens), sequence (P19883 whole entry, looked up): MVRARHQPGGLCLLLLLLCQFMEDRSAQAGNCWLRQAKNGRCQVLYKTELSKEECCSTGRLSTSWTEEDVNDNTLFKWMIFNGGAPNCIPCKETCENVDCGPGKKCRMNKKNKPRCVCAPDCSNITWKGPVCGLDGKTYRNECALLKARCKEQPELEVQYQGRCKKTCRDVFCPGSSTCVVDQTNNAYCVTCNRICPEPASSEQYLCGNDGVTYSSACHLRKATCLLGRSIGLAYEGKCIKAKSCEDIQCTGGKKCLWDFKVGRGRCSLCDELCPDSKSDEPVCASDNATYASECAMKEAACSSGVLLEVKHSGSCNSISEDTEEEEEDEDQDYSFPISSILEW
In assay [6] the target is Fibroblast growth factor 2 (Homo sapiens) (UniProt P09038). Briefly: basic fibroblast growth factor binding to printed compounds – biochemical, small-molecule microarray, 635/667 nm fluorescence, primary screen (AID 1133). The note with it: FGF2, fluorescence 635/667, higher = more signal.
Fibroblast growth factor 2 (Homo sapiens), sequence (P09038 whole entry, looked up): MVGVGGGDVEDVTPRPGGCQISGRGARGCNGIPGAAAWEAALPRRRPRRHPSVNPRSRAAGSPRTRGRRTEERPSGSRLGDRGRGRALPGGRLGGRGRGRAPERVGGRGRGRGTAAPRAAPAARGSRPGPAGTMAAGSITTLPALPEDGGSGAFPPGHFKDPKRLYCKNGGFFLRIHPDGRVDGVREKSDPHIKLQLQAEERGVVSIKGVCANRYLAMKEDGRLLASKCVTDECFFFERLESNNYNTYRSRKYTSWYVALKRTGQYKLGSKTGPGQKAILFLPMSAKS
Assay [7] in a line: JC-1 mitochondrial potential readout, lung cancer cells – cell-based, A549, JC-1 fluorescence, basal, 24 h, 100 nL, profiling panel (AID 1138).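 Also: A549 lung adenocarcinoma cells under basal conditions with no added stimulus; test concentration not given here.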 The note with it: higher = more signal.
A further assay relates to Lefty1. Put plainly: Lefty1 protein binding to printed compounds – biochemical, small-molecule microarray, 635/667 nm fluorescence, primary screen (AID 1139). The note with it: fluorescence 635/667, higher = more signal.
The subject of assay [8] is wheat germ agglutinin (Triticum aestivum), Alexa647-labelled. Put plainly: Alexa647-WGA lectin binding to printed small molecules – biochemical, small-molecule microarray, 635/667 nm fluorescence, artefact control for SMM control-protein annotation, profiling panel (AID 1140).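 Also: score merges 667 nm feature emission with signal to noise over triplicate slides.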 The following applies: WGA-A647 binding, 635 nm fluorescence, higher = more signal.
In assay [9] the target is Luciferin 4-monooxygenase (Photinus pyralis) (UniProt P08659). Briefly: inhibition of purified Photinus pyralis luciferase – biochemical, luminescence, purified enzyme, 2006 set, primary screen (AID 1141).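 Also: cell-free assay with purified firefly luciferase at 100 ng per well in PBS; test concentration not given here.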 The note with it: purified firefly luciferase, SteadyGlo luminescence, 30 min; higher = more signal, called active from +8 up or from −8 down.
Luciferin 4-monooxygenase (Photinus pyralis), sequence (P08659 whole entry, looked up): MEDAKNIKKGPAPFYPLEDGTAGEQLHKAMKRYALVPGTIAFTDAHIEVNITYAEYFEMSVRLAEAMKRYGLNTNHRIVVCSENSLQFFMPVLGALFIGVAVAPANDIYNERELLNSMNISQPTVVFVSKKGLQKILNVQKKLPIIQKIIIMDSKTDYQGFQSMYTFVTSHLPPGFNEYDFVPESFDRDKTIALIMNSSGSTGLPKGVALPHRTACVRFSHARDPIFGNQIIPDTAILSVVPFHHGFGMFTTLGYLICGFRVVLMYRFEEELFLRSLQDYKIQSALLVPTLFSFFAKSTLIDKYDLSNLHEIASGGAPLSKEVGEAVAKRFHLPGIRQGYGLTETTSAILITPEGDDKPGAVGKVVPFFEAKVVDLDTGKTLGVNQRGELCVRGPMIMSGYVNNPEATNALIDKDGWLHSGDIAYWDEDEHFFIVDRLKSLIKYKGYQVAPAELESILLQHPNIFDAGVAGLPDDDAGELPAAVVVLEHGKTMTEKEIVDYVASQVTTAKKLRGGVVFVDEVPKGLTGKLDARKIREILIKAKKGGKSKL
In assay [10] the test system is Wnt5a (protein binding on small-molecule microarray). Briefly: small molecules binding Wnt5a protein – biophysical, small-molecule microarray, 635/667 nm fluorescence, primary screen (AID 1142).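 Also: fluorescence read at 667 nm with signal to noise per printed feature.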 The following applies: 635 nm fluorescence, higher = more signal.
Assay [11] can be described thus: ATP-based viability of Huh7 replicon cells – cell-based, CellTiter-Glo luminescence, basal, 48 h, cytotoxicity control for HCV replication inhibitor project, primary screen (AID 1143).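 Also: Huh7 hepatoma cells carrying a hepatitis C replication reporter with no stimulus; test concentration not given here.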 The note with it: higher = more signal, called active from +8 up or from −8 down. (In general: A replicon is a self-replicating genome or part of one, used to study replication in cells.)

The nature of assay [12]: Pseudomonas biofilm growth suppression – PAO1 strain, BacTiter-Glo luminescence, LB-PBS, primary screen (AID 1144). The following applies: P. aeruginosa PAO1 biofilm, 12 h, higher = more signal.
Assay [13] can be described thus: basal CRE-LacZ reporter activity in PC12 – cell-based, unstimulated, primary screen (AID 1145). The following applies: no forskolin, luminescence, 4.5 h, higher = more signal, called active from +8 up or from −8 down.
Assay [14] can be described thus: forskolin-driven CRE-LacZ activity in PC12 – cell-based, CRE-LacZ reporter, forskolin-stimulated, primary screen (AID 1146).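 Also: PC12 cells with 6xCRE LacZ reporter stimulated by forskolin 10 µM; beta-galactosidase reporter signal reflecting CREB driven transcription.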 The following applies: luminescence, 4.5 h, higher = more signal, called active from +8 up or from −8 down.
The target in assay [15] is Streptavidin (Streptomyces avidinii) (UniProt P22629). Put plainly: compounds binding control protein streptavidin – biophysical, small-molecule microarray, 635/667 nm fluorescence, artefact control for SMM compound annotation, primary screen (AID 1147).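 Also: signal reflects streptavidin binding to arrayed compounds as a control protein.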 The note with it: higher = more signal.
Streptavidin (Streptomyces avidinii), sequence (P22629 whole entry, looked up): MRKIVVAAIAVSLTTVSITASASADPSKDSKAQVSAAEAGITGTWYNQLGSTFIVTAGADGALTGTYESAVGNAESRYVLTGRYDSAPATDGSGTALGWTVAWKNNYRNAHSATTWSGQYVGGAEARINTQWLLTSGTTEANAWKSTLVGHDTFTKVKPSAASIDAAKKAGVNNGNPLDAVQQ
Assay [16] can be described thus: probe aInhba binding on compound microarray – biochemical, small-molecule microarray, 635/667 nm fluorescence, primary screen (AID 1148).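 Also: score merges 667nm spot fluorescence with signal-to-noise for antibody binding to printed compounds.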 The following applies: higher = more signal.
Assay [17] has as its target Torsin-1A (Homo sapiens) (UniProt O14656). Briefly: TOR1A wild-type binding on microarray – cell lysate, small-molecule microarray, lysate, 635/667 nm, primary screen (AID 1149). The following applies: COS7 hTOR1A-WT lysate, 635 nm fluorescence, higher = more signal.
Assay [18] shares this target. Put plainly: torsin A mutant lysate binding on microarrays – cell lysate, small-molecule microarray, COS7 lysate, 635/667 nm fluorescence, primary screen (AID 1150).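 Also: score pools 667 nm emission and signal to noise measuring lysate protein binding.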 The note with it: COS7 hTOR1A mutant lysate, 635 nm fluorescence, higher = more signal.
Assay [19] relates to Sonic hedgehog protein (Shh). Briefly: Sonic hedgehog microarray binding compounds – biochemical, small-molecule microarray, 635/667 nm fluorescence, primary screen (AID 1151).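 Also: Shh protein binding to compounds spotted on small-molecule microarray slides; score combines spot fluorescence intensity with signal-to-noise across triplicate slides.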 The following applies: 635 nm fluorescence, higher = more signal.

Activity calls are given as the source filed them. Unless noted, no rule for the calls is given here.

Torsin-1A (Homo sapiens), sequence (O14656 whole entry, looked up): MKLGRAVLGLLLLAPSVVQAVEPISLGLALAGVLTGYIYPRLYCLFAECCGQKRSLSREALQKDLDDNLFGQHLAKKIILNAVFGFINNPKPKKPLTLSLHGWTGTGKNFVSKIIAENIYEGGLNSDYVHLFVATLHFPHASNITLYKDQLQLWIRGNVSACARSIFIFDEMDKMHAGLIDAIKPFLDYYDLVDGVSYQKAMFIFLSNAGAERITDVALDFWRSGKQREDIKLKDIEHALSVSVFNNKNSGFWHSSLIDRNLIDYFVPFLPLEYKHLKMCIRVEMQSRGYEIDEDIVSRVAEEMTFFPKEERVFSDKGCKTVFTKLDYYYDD

Take `CC(C)C(=C=CC[C@H](O)c1cccc(OCCO)c1)C[C@H](O)c1ccccn1`: the composite z-score in assay [1] is 0.474; in assay [2] it was 0.534; in [3], 0.0358; in assay [4] it was -1.37; in assay [5], 0.972; in assay [6] it was 0.236. Moreover, the composite z-score was 0.788 with Lefty1; 0.641 in assay [8]; -0.103 in assay [10]; -0.502 in assay [15]; -0.0986 in [16]; -0.256 with Torsin-1A (Homo sapiens) [17]. For the same compound, the composite z-score was 0.0951 with Torsin-1A (Homo sapiens) [18] and 1.45 in [19]. Moreover, the z-score in [7] was 0.717; in assay [9] it was -0.147 (inactive); in [11] it was -0.667 (inactive); in assay [12] it was -1.06 (inactive); in [13] it was 2.25 (inactive); in [14], 0.42 (inactive).
For the compound `COCCOC(=O)N1C(=O)[C@@]2(c3cc(C#CCNC(N)=O)ccc31)[C@H](c1ccccc1OCCO)N1[C@H](c3ccccc3)[C@H](c3ccccc3)OC(=O)[C@H]1[C@@H]2C(=O)N1CCCCCCC1`, the composite z-score is 0.364 in [1]; 1.17 in assay [2]; 0.183 in assay [3]; 0.858 in assay [4]; 1.28 in assay [5]; 0.937 in [6]. The composite z-score with Lefty1 is 0.76; in assay [8] it was 1.13; in [10], 0.112; in [15], 0.777; in [16], 0.168; with Torsin-1A (Homo sapiens) [17] it was 0.419. Moreover, the composite z-score with Torsin-1A (Homo sapiens) [18] was 0.367; in assay [19] it was 0.83. Moreover, the z-score in [7] is -1.51; in [9] it was -0.193 (inactive); in assay [11], -0.923 (inactive); in assay [12] it was 0.342 (inactive); in [13] it was 0.2 (inactive); in [14], 1.97 (inactive).
`CCCCCN1CC=CC23O[C@@H]4/C=C\CCCOC(=O)C4[C@H]2C(=O)N(CCCCCO)[C@@H]3C1=O` (stereo not given in full): the composite z-score is 0.163 in [1]; -0.766 in [2]; -0.565 in [3]; -0.832 in assay [4]; -0.38 in assay [5]; -1.11 in assay [6]. The composite z-score in the assay with Lefty1 is -0.0788; in assay [8], -0.662; in [10] it was -0.827; in [15], -0.878; in assay [16] it was -0.128; in the assay with Torsin-1A (Homo sapiens) [17], -2.11. Further, the composite z-score with Torsin-1A (Homo sapiens) [18] was -1.09; in [19], -0.0251. In addition, the z-score in assay [7] is 0.27; in [9], -3.1 (inactive); in [11], -0.347 (inactive); in assay [12] it was -0.678 (inactive); in assay [13] it was -1.03 (inactive); in [14] it was 0.0118 (inactive).
With `CC1CC/C=C\[C@H]2OC34C=CCN(C(C)C)C(=O)[C@H]3N(C(C)CO)C(=O)[C@@H]4C2C(=O)O1` (stereo not given in full), the composite z-score in assay [1] is -0.112; in assay [2], -0.504; in assay [3], -0.205; in assay [4], -1.22; in assay [5], 0.305; in assay [6] it was -0.455. Besides, the composite z-score with Lefty1 was 0.572; in assay [8], 0.748; in assay [10] it was -0.293; in assay [15], -0.447; in [16] it was 1.09; with Torsin-1A (Homo sapiens) [17] it was 0.0269. In addition, the composite z-score in the assay with Torsin-1A (Homo sapiens) [18] is -0.381; in assay [19] it was 1.09. Also, the z-score is 0.501 in [7]; -0.316 (inactive) in assay [9]; 0.143 (inactive) in [11]; -0.657 (inactive) in assay [12]; -1.04 (inactive) in assay [13]; -0.627 (inactive) in assay [14].
Take `C=CCNC(=O)[C@H]1[C@@H]2C(=O)O[C@@H](c3ccccc3)[C@@H](c3ccccc3)N2[C@@H](c2ccc(OCCO)cc2)[C@]12C(=O)N(C(=O)OCCOC)c1ccc(C#CCNC(N)=O)cc12`: the composite z-score in [1] was found to be 1.9; in assay [2], 1.15; in assay [3], 0.621; in assay [4], 0.811; in assay [5], 1.37; in assay [6] it was 1.71. Besides, the composite z-score was 0.707 in the assay on Lefty1; 0.929 in [8]; 0.0992 in [10]; 0.286 in [15]; -0.0313 in assay [16]; 0.668 with Torsin-1A (Homo sapiens) [17]. The results for the composite z-score (with Torsin-1A (Homo sapiens) [18]; in assay [19]) were 0.83 and 0.984, respectively. Also, the z-score in [7] is -0.0216; in assay [9], -0.0331 (inactive); in assay [11], -0.646 (inactive); in assay [12] it was -1.36 (inactive); in assay [13], -0.618 (inactive); in assay [14], -0.779 (inactive).

The record behind these values is PubChem BioAssay.
